HCV inh = inhibitors of hepatitis C virus infection. Huh7.5.1 HCVcc-Cre infection, luciferase reporter, 44 h. Potency, µM (top dose mostly 41.8 µM), without a hit: top-dose activity change, negative = inhibition, most hits filed as inhibitors. hit rate 3.4% among 340,000. AID 651820; further: potency means the concentration at half of the fitted maximal effect
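1,000 cells/well; 4 h culture; + compound; + HCVcc-Cre (~0.5 moi); 44 h; luciferase substrate, RT 15 min; read 15 sec.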
Pf growth 96h = P. falciparum growth inhibition at 96 hour, primary screen for plastid delayed-death inhibitors; P. falciparum luciferase reporter growth, 96 h; Potency, µM (series often up to 28.7 µM), for inactives: at the highest dose activity change, negative = inhibition, hits mostly inhibitors; hit rate 6.9% among 320,000; further: potency means the concentration at half of the fitted maximal effect
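Delayed-death screen, second-generation endpoint: infected erythrocytes, 2% hematocrit, 0.05% parasitemia final; 96 hours at 37 C, 5% CO2; luciferase detection reagent; luminescence decrease equals reduced growth.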
MARV entry inh = inhibitors of Marburg virus binding or cell entry; Marburg virus pseudotyped entry inhibition, cell reporter; Potency, µM (titrated, usually from 37.8 µM), for the others: top-dose activity change, negative = inhibition, hits mostly inhibitors; hit rate 1.8% among 300,000; AID 540276; calls by dose curve; tested in HEK293 cells; further: potency means the concentration at half of the fitted maximal effect
Pf growth 48h = P. falciparum growth inhibition at 48 hours (one generation). hit rate 5.9% among 310,000. P. falciparum luciferase growth in erythrocytes, 48 h. Potency, µM (series often up to 28.7 µM), for inactives: at the top dose activity change, negative = inhibition, hits mostly inhibitors; further: potency means the concentration at half of the fitted maximal effect
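Read-out is firefly luciferase luminescence from an integrated reporter in P. falciparum, so falling signal marks reduced parasite growth. Infected erythrocytes were at 2% hematocrit and 0.1% parasitemia (final) in Albumax-supplemented RPMI 1640.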
HCMV antiviral = inhibitors of human cytomegalovirus; activity change, negative = inhibition, % at 57.5 µM; HFF cells, HCMV-luciferase reporter, 72 h; active compounds read low; hit rate 4.5% among 410,000; AID 1259415; in the data active means activity change below about -60%; inconclusive means no clear call, values can overlap the other calls; inactive means above about -39%
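Two-dose cell screen: HFF monolayers treated with compounds and infected with luciferase-expressing HCMV at 1 PFU/cell, 72 h at 37C, then lysed for luciferase measurement.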
Lassa entry inh = inhibitors of Lassa virus binding or cell entry; AID 540256; Potency, µM (series often up to 37.9 µM), for the others: at the highest dose activity change, negative = inhibition, usual class: inhibitors; hit rate 1.2% among 300,000; Lassa virus pseudotype entry inhibition, cell reporter; calls by dose curve; tested in HEK293 cells; further: potency means the concentration at half of the fitted maximal effect; nearly all actives have a fitted effect of over 50% in size
* marks the source's active call; other numbers are inactive results; u = inconclusive; x = no result given; ! = not confirmed by another sample; [ ] = dose if it differs, or a comment. Shown are actives, neighbours in structure and some others; about 14% of the full set was active somewhere. Unless noted, the call rests on the fitted dose curve; in most records, active means well fitted inhibition curve with a large enough effect; inconclusive means small, poorly fitted or top-dose-only effect, or another doubt; inactive means no such curve, though single readings can be large or run the other way. On the % scale 0 is the no-effect control and ±100 the full control effect.

SMILES | HCV inh | Pf growth 96h | MARV entry inh | Pf growth 48h | HCMV antiviral | Lassa entry inh
CCCCCCCCSC1=CC(=O)C(OC)=C(OC)C1=O | x | x | x | x | -87* | x
Cc1ccnc(NC(=O)COc2ccc3oc4c(c3c2)CCCC4)c1 | 1% | 12µM* | u | 125% | 62 | 13%
O=C(NCC(c1ccco1)N1CCCCC1)c1cc2c(s1)CCCC2 (stereo not drawn) | u | 1.7µM* | x | 8.3µM* | 25 | x
Cc1ccc2c(C)c(C(=O)N3CCN(c4ncccn4)CC3)oc2c1C | -8% | 4% | -29% | 3% | -21 | -18%
CC1=Nc2cc(C(=O)O)ccc2Sc2c(C)ccc(C)c21 | -17% | u | u | 13% | -34 | -9%
COc1ccc(/C(O)=C2\C(=O)C(=O)N(CCCN(C)C)[C@H]2c2ccccc2)cc1OC | x | x | 7% | x | x | x
C=CCn1c(C)cc(C(=O)CSc2nnc(NC(C)C)s2)c1C | -18% | 4.7µM* | u | u | 9 | u
O=C(NCc1ccc(-c2nc3ccccc3s2)cc1)c1ccco1 | u | -2% | u | u | -20 | u
CCN(Cc1ccncc1)C(=O)C1CCN(S(=O)(=O)c2cccs2)CC1 | 8% | -17% | 6% | x | -107* | u
COc1cccc(N2C(=O)C(CC(=O)Nc3cccc(F)c3)N(C(C)C)C2=O)c1 (stereo not drawn) | x | x | x | x | -8 | u
CN(CCCNC(=O)c1cn(C)c2ccc(S(=O)(=O)N(C)C)cc2c1=O)c1ccccc1 | 0% | -25% | -17% | -24% | -64* | 1%
COC(=O)C1=C(C(=O)OC)[C@@H]2N(C)c3ccccc3[C@@]23CCC(=O)N(CC(C)C)C3=N1 | x | x | 8%[14.2 µM] | x | x | x
CCn1c(N2CCN(S(=O)(=O)c3ccccc3C(F)(F)F)CC2)nc2ccccc21 | -25% | u | -19% | u | -33 | u
CCOCCCNC(=O)c1cn(CC)c2ccc(S(=O)(=O)N3CCOCC3)cc2c1=O | 18% | 10µM* | -10%[46.1 µM] | -10% | -7 | 27%[46.1 µM]
COc1c2ccccc2nn1CCCCCO | x | x | x | x | 3 | x
O=C(N/N=C/c1ccccc1O)C1CC(=O)N(c2ccc(Cl)cc2)C1 (stereo not drawn) | u | 77% | x | 12µM* | -79* | x
COc1ccccc1OCc1ccc(C(=O)Nc2ccccc2)cc1 | u | 142% | x | 95% | -39 | x
COC(=O)C(C)Sc1nnc2n(-c3cccc(C)c3)c(=O)c3c4c(sc3n12)CCCC4 (stereo not drawn) | 7% | 12µM* | x | 10µM* | -32 | x
OC(COCC1COc2ccccc2O1)CN1CCc2ccccc2C1 (stereo not drawn) | -3% | 54% | 6% | 41% | 28 | -4%
CC1CCN(CCCNC(=O)C2CCC(CNS(=O)(=O)c3ccccc3)CC2)CC1 (stereo not drawn) | -5% | 12µM* | x | 21% | u | x
CCN(CC)S(=O)(=O)c1cccc(C(=O)/C=C2/N(C)c3ccccc3C2(C)C)c1 | 10µM* | u | u | u | u | u
Cc1ccccc1-c1nc(CS(=O)(=O)CC(=O)N(C)C2CCCCC2)c(C)o1 | 11µM*! | -26% | 3% | -1% | -21 | x
CC(C)(C)C(=O)Oc1ccc(S(=O)(=O)Nc2ccccc2C(=O)NCC(=O)O)cc1 | x | 13µM* | x | -4% | x | x
Cc1cccc(C)c1NC(=O)CN(C)CC(=O)c1c(N)n(Cc2ccccc2)c(=O)n(C)c1=O | u | -12% | x | 12µM* | u | x
Cc1ccc(S(=O)(=O)N(C)CC(=O)NNC(=O)CCS(=O)(=O)c2ccccc2)cc1 | 7% | x | x | x | -8 | x
SMILES | HCV inh | Pf growth 96h | MARV entry inh | Pf growth 48h | HCMV antiviral | Lassa entry inh
O=C(Nc1ccc(S(=O)(=O)Nc2ccccc2)cc1)N1CCCC1 | x | x | x | x | 8 | -4%[46.1 µM]
O=C(c1ccco1)[C@@H]1[C@@H]2C(=O)N(c3ccc(F)cc3)C(=O)[C@@H]2[C@H]2C=Cc3ccccc3N21 | -4% | 3.7µM* | -19% | u | 71 | u
O=c1oc2ccccc2cc1-c1nc(-c2cccc(Cl)c2)cs1 | x | x | x | x | 13 | 8%[46.1 µM]
COc1ccc(N2CCN(S(=O)(=O)c3ccc4c(c3)C(C(C)C)C(=O)N4)CC2)cc1 (stereo not drawn) | x | x | x | x | -20 | 6%[46.1 µM]
CNC(=S)N(Cc1cccs1)Cc1cc2ccc(OC)cc2[nH]c1=O | 0% | u | u | u | 9 | 4%
C=CCN=c1scc(C)n1/N=C/c1ccc(O)c(O)c1 | 11µM* | 2% | x | u | -97* | x
O=C1C(=O)N(C2CCNCC2)CCN1Cc1ccccc1 | x | x | x | x | 6 | -3%[46.1 µM]
CN(C1CCCCC1)S(=O)(=O)c1ccc(NC(=S)NC(=O)c2cccs2)cc1 | u | u | 18µM* | u | -39 | -12%
Cc1noc(COc2ccccc2OC[C@H](O)CNC(C)(C)C)n1 | x | x | -8% | x | x | x
COc1cc(CN=C(C)c2c(O)n(C)c(=O)n(C)c2=O)cc(OC)c1 | -23% | 17% | u | 21% | -14 | u
CCCCn1nnnc1C1(C)CCC(=O)N1Cc1cc(OC)ccc1OC (stereo not drawn) | x | x | x | x | -8 | x
CCCCCCCCCCOC(=O)Cn1c(COc2ccccc2)[n+](C)c2ccccc21 | u | u | x | u | -40 | x
Cc1c(NC(=S)NC(NC(=O)CC(C)C)C(Cl)(Cl)Cl)c(=O)n(-c2ccccc2)n1C (stereo not drawn) | -8% | u | 2% | -15% | 10 | 0%
CCN(CC)c1ccc(/C=C2/C(=O)ON=C2C)cc1 | 3% | 44% | -9% | 8% | -65* | 0%
Cc1ccc(-n2ncc3c(=O)n(CC(=O)N(C(C)C)C(C)C)cnc32)cc1 | -3% | 13µM* | x | 1% | -4 | x
CC1CCCC(C)N1/N=C/c1cccc(Br)c1 (stereo not drawn) | 9% | 10% | -2% | 23% | -22 | 15%
CN(C)S(=O)(=O)c1cccc(NC(=O)C2CCCN(C(=O)c3ccc(Cl)cc3)C2)c1 (stereo not drawn) | x | x | x | x | -28 | x
COc1ccc(CNC(=O)c2ccc3ccccc3n2)cc1OC | 10µM* | 34% | u | 4% | u | u

Screening data deposited in PubChem BioAssay by National Center for Advancing Translational Sciences (NCATS).
